# Experimental data published in the supplement of paper PMC12350171.
# Where a name gives a salt, the structure may show the parent alone.
# Test system: Haemophilus parainfluenzae
# Test: growth AUC normalised to DMSO control (fraction of control); higher = less growth inhibition, active = hit call of the paper
# Conditions: 20 µM;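 active = AUC significantly below DMSO controls by Student t-fit with adjusted P under 0.01; inactive = not significantly reduced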
# Method in brief: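 Hemin and NAD were added to the medium for Haemophilus parainfluenzae. All pathogens, after two anaerobic passages, were inoculated at a starting OD578 of 0.01 into pre-reduced mGAM plates with 20 μM compound and 1% DMSO under breathable seals, and OD578 was read hourly for 24 h in three biological replicates. AUC of each growth curve was obtained with the trapezoidal rule up to the exponential-to-stationary transition and normalised to DMSO controls from the same plate.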
row,Structure (SMILES),growth AUC normalised to DMSO control
1,COCCOC(=O)C1=C(C)NC(C)=C(C(=O)OC(C)C)C1c1cccc([N+](=O)[O-])c1 (centres undefined) [Nimodipine],0.959 (inactive)
2,CN(C/C=C/c1ccccc1)Cc1cccc2ccccc12 [Naftifine hydrochloride],0.977 (inactive)
3,Cc1[nH]c(=O)c(C#N)cc1-c1ccncc1 [Milrinone],0.987 (inactive)
4,CC1=C(CC(=O)O)c2cc(F)ccc2/C1=C\c1ccc([S+](C)[O-])cc1 (centres undefined) [Sulindac],0.942 (inactive)
5,CC(=O)Oc1cccc2c1C(=O)c1c(OC(C)=O)cc(C(=O)O)cc1C2=O [Diacerein],0.779 (active)
6,C=CC(N)CCC(=O)O (centres undefined) [Vigabatrin hydrochloride],1.02 (inactive)
7,O=C(O)CCCC[C@@H]1SC[C@@H]2NC(=O)N[C@@H]21 [Biotin],1.01 (inactive)
8,O=C(O)c1cccnc1 [Niacin],1.07 (inactive)
9,Cc1cn([C@H]2C=C[C@@H](CO)O2)c(=O)[nH]c1=O [Stavudine],1.02 (inactive)
10,C[C@]12C=CC(=O)C=C1CC[C@@H]1[C@@H]2C(=O)C[C@@]2(C)[C@H]1CC[C@]2(O)C(=O)CO [Prednisone],1.01 (inactive)
11,CC(C(=O)O)c1cccc(Oc2ccccc2)c1 (centres undefined) [Fenoprofen calcium salt dihydrate],0.945 (inactive)
12,O=c1[nH]c(=O)n([C@H]2C[C@H](O)[C@@H](CO)O2)cc1F [Floxuridine],0.0967 (active)
13,C=C1/C(=C\C=C2/CCC[C@]3(C)[C@@H]([C@H](C)/C=C/[C@@H](O)C4CC4)CC[C@@H]23)C[C@@H](O)C[C@@H]1O [Calcipotriene],0.836 (inactive)
14,CCN1CCCC1CNC(=O)c1cc(S(N)(=O)=O)ccc1OC (centres undefined) [Sulpiride],1.02 (inactive)
15,Clc1ccc2c(c1)CCc1cccnc1C2=C1CCNCC1 [Desloratadine],1.03 (inactive)
16,CC(=O)/N=c1/sc(S(N)(=O)=O)nn1C [Methazolamide],1 (inactive)
17,CN(C)CCCN1c2ccccc2Sc2ccccc21 [Promazine hydrochloride],0.841 (inactive)

row,Structure (SMILES),growth AUC normalised to DMSO control
1,CCN(CC)C(=S)SSC(=S)N(CC)CC [Disulfiram],0.979 (inactive)
2,Cc1c(C)c2c(c(C)c1O)CCC(C)(C(=O)O)O2 (centres undefined) [Trolox],1 (inactive)
3,CCCC1C(=O)N2C(N(C)C)=Nc3ccc(C)cc3N2C1=O (centres undefined) [Azapropazone],0.968 (inactive)
4,Clc1ccc2nsnc2c1NC1=NCCN1 [Tizanidine hydrochloride],0.965 (inactive)
5,N=C(NCCCCCCNC(=N)NC(=N)Nc1ccc(Cl)cc1)NC(=N)Nc1ccc(Cl)cc1 [Chlorhexidine],0.139 (active)
6,NNC(=O)c1ccncc1 [Isoniazid],1.09 (inactive)
7,CC(C)C(=O)Nc1ccc([N+](=O)[O-])c(C(F)(F)F)c1 [Flutamide],1.09 (inactive)
8,NCC[C@H](O)C(=O)N[C@@H]1C[C@H](N)[C@@H](O[C@H]2O[C@H](CN)[C@@H](O)[C@H](O)[C@H]2O)[C@H](O)[C@H]1O[C@H]1O[C@H](CO)[C@@H](O)[C@H](N)[C@H]1O [Amikacin hydrate],0.0269 (active)
9,CCN(CCCc1ccccc1)CCCc1ccccc1 [Alverine citrate salt],0.925 (inactive)
10,CCOC(=O)C1=C[C@]2(CC)CCCN3CCc4c(n1c1ccccc41)[C@@H]32 [Vinpocetine],0.845 (inactive)
11,CC1(C)S[C@@H]2[C@H](NC(=O)[C@H](C(=O)O)c3ccsc3)C(=O)N2[C@H]1C(=O)O [Ticarcillin sodium],0.0663 (active)
12,c1ccc2c(CC3=NCCN3)cccc2c1 [Naphazoline hydrochloride],1.01 (inactive)
13,O=C(CCCN1CC=C(n2c(=O)[nH]c3ccccc32)CC1)c1ccc(F)cc1 [Droperidol],0.995 (inactive)
14,Nc1cc(-c2ccncc2)c[nH]c1=O [Amrinone],1.09 (inactive)
15,CC1(C)S[C@@H]2[C@H](NC(=O)[C@H](N)c3ccccc3)C(=O)N2[C@H]1C(=O)O [Ampicillin trihydrate],0.0576 (active)
16,CN(C)CCC[C@@]1(c2ccc(F)cc2)OCc2cc(C#N)ccc21 [Escitalopram oxalate],1.03 (inactive)
17,COc1ccccc1N1CCN(CC(O)COc2cccc3ccccc23)CC1 (centres undefined) [Naftopidil dihydrochloride],0.971 (inactive)
